In PubChem BioAssay AID1233 (SRMLSC, 2008) one finds outcome data, which are given here for 18 molecules.

Results with a measured potency or affinity are listed apart. Calls of active or inactive are those of the source.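 How the source made its calls: active means a dose-response curve fit returns a half-maximal inhibitory concentration, extrapolated values included; inactive means the fit returns no such concentration.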

This experiment deals with HMG-CoA reductase [Enterococcus faecalis] (UniProt Q9FD70). The experiment in a line: class II HMG-CoA reductase inhibition potency – biochemical, Enterococcus faecalis, confirmation (AID 1233). The settings on record: purified E. faecalis HMGR, NADPH absorbance 340 nm kinetics; series mostly up to 100 µM.
On to `Cc1ccc(S(=O)(=O)N(C)Cc2ccc(-c3nnco3)cc2)cc1`, for which the molecule was called inactive.
Consider `CCCc1nc(NCc2ccccn2)c2nnn(Cc3ccccc3F)c2n1`, for which the molecule was classed as inactive.
The result for `COc1cc(SC)ccc1C(=O)NCc1ccc(C)cc1` reads “inactive”; that for `O=C(CSc1nnnn1-c1ccccc1)Nc1ccc(N2CCOCC2)c(Cl)c1`, “inactive”.
The result for `COc1ccc(N(C(C)C(=O)N/N=C/c2ccc(OC(C)C)cc2)S(C)(=O)=O)cc1` (stereo not drawn) reads “inactive”.
The value for `CCCCC1C2=C(CC(C)(C)CC2=O)OC2=C1C(=O)CC(C)(C)C2` was “inactive”; that for `CN(C)c1ccc(P(=O)(OCc2ccccc2)C(O)c2ccncc2)cc1` (stereo not drawn) was “inactive”; that for `CCN(CC)c1ccc(-c2n[nH]c(=S)n2-c2ccccc2C)cc1` was “inactive”.
As to `COC(=O)CC1COc2ccccc2N1C(=O)c1ccc(Br)cc1` (stereo not drawn), the result was inactive.
The result for `Cc1cc(C=O)c2c(c1)C=CC1(Oc3ccccc3C(=O)N1C)O2` (stereo not drawn) reads “inactive”; that for `COc1ccc(Nc2ccc(S(=O)(=O)N3CCCCC3)cc2[N+](=O)[O-])cc1`, “inactive”.
For `CCCCCCNC(=O)C(=O)NCCc1ccc(Cl)cc1`, the molecule was classed as inactive.
`CCSc1nnc(NC(=O)CN2C(=O)C3CC=CCC3C2=O)s1` (stereo not drawn): the molecule was classed as inactive.
The result for `O=C(NCC(=O)N(Cc1cccs1)C(C(=O)NC1CCCC1)c1ccncc1)c1ccco1` (stereo not drawn) reads “inactive”.
Consider `O=C1c2ccccc2C(=O)C1c1ccc2ccccc2n1`, for which the outcome was inactive.
`Cc1[nH][nH]c(=O)c1C(c1c(C)[nH][nH]c1=O)c1cn(Cc2ccc(F)cc2)c2ccccc12`: the outcome was inactive.
The result for `O=S1(=O)CC=C(CSC(=S)NC2CCS(=O)(=O)C2)C1` (stereo not drawn) reads “inactive”; that for `Cc1ccc2nsnc2c1N`, “inactive”.
